The results in this text go back to PubChem BioAssay AID434955 (Southern Research Specialized Biocontainment Screening …, 2010).

This test in a line: beta-lactam sensitization of Mtb H37Rv, H37Rv (AID 434955).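 Note: growth measured after seven days incubation then overnight dye step; 0% = bacteria only wells and 100% = bacteria with antibiotic.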 The settings on record: M. tuberculosis H37Rv growth with meropenem, percent inhibition, at 25 µM.
Setting [1] is: measured here: primary screen without meropenem.

In general, inhibition refers to the change of the read-out against control, counted positive when it falls.

Where “and” joins values, the source holds several entries; their conditions need not be identical. Equal entries are not always repeated. Out of some 330,000 compounds screened, about 880 (0.27%) were called active. About 1% were inconclusive and are not listed. The rule behind the calls is not given here. A selection follows.

`CCC1CO/C(=C(\C(=C(Cl)Cl)N2CCOCC2)[N+](=O)[O-])N1` (configuration not stated): the inhibition (stronger effect = higher value) was -17.5% (inactive) and the inhibition under setting [1] is -10.3%.
On the same counts, the results for `CCOC(=O)N1CCN(C(=O)C2CCN(S(C)(=O)=O)CC2)CC1` are 2.13% (inactive) and -5.28%.
For the molecule `O=c1[nH]c(=O)n(Cc2ccco2)c2c1C(C(F)(F)F)(C(F)(F)F)N=C(c1ccco1)N2`, the inhibition was -12.9% (inactive) (stronger effect = higher value) and -21.1% under setting [1].
For `O=c1c2ccccc2ncn1CCCCOc1ccccc1F`, the inhibition is, setting by setting: (stronger effect = higher value) -1.85% (inactive); under setting [1], 11.4%.
On the same counts, the results for `Cn1nc(C(F)(F)F)cc1C(=O)O` are -2.73% (inactive) and 4.91%.
For `O=C1CC2(CCCC2)Oc2ccc(Cl)cc21`, the inhibition (stronger effect = higher value) is -2.7% (inactive) and the inhibition under setting [1] is -12.8%.
For `COc1ccc(C2C(C(C)=O)=C(O)C(=O)N2c2nccs2)cc1` (configuration not stated), in that order: -8% (inactive) and -1.43%.
For `NC(=O)COC(=O)c1sc2cc(F)ccc2c1Cl`, in that order: 40.4% (inactive) and 37.9%.
For `O=C(NC(Cc1ccccc1)C(=O)O)/C(=C\c1ccccc1)NC(=O)c1ccco1` (configuration not stated), in that order: -13.2% (inactive) and -12.5%.
Turning to `CN1CCc2nc(SC(C(=O)O)c3ccccc3)c(C#N)c(-c3cccs3)c2C1` (configuration not stated), the inhibition is -5.45% (inactive) (stronger effect = higher value) and -0.72% under setting [1].
As to `CCOc1cc(C)ccc1OCc1nnc(SCC(=O)Nc2cccc(C(=O)O)c2)n1-c1ccccc1`, the inhibition is, setting by setting: (stronger effect = higher value) -1.64% (inactive); under setting [1], -0.86%.
For `CCOC(=O)c1ccc(NC(=O)C2CC(=O)N(c3ccc4c(c3)OCCO4)C2)cc1` (configuration not stated), in that order: -4.22% (inactive) and 4.56%.
For `O=C(c1ccc(F)cc1)n1c(=S)nc2ccccn21`, in that order: -3.39% (inactive) and -1.53%.
For `CN1CCN(NC(=O)Nc2ccc(Br)cc2)CC1`, in that order: 5.75% (inactive) and 6.69%.
In the case of `CC(=O)C1=C(C)NC(=O)NC1c1ccc2c(c1)OCO2` (configuration not stated), the inhibition is -1.59% (inactive) (stronger effect = higher value) and 7.05% under setting [1].
On the same counts, the results for `COc1ccc(NC2CCCN(C(=O)c3ccncc3)C2)cc1` (configuration not stated) are -5.62% (inactive) and 1.6%.
On the same counts, the results for `Cc1cc(C)cc(N(CCC#N)C(=O)CN2C(=O)NC3(CCCC3)C2=O)c1` are -5.09% (inactive) and -6.67%.
On the same counts, the results for `CC(C)N1CCC(NC(=O)Nc2ccccc2)CC1` are -9.18% (inactive) and -1.81%.
Turning to `Cc1ccc(NS(=O)(=O)c2ccc(-c3coc(C)n3)cc2)c(C)c1`, the inhibition is -2.05% (inactive) (stronger effect = higher value) and 3.59% under setting [1].
On the same counts, the results for `COc1ccc(C(=O)NC(C)Cn2nc(C)cc2C)cc1OC1CCN(C(C)=O)CC1` (configuration not stated) are -1.95% (inactive) and -5.6%.
For `COCCCNC(=O)Cc1ccc(-n2c(C)nc3cccnc32)cc1`, in that order: -2.02% (inactive) and -1.03%.
On the same counts, the results for `O=C(NCCC1=CCCCC1)c1ccc(-n2cncn2)cc1` are 3.02% (inactive) and 10.8%.
Turning to `CC1CCN(S(=O)(=O)c2ccc(NC(=O)C3CC(=O)N(c4ccccc4)C3)cc2)CC1` (configuration not stated), the inhibition was 1.58% (inactive) (stronger effect = higher value) and 6.16% under setting [1].
For `COc1ccc(OC)c(NC(=O)c2cccc(S(=O)(=O)N3CCN(C(C)=O)CC3)c2)c1`, in that order: 1.25% (inactive) and 1.6%.
Consider `CCc1nn(CCCN2CCN(c3cccc(Cl)c3)CC2)c(=O)n1CCOc1ccccc1`, for which the inhibition (stronger effect = higher value) was -2.61% (inactive) and 5.29% (inactive); the inhibition under setting [1] is 51.1% and 50%.
Consider `COc1ccc(C)c(Cn2c(-c3nonc3N)nc3ccccc32)c1`, for which the inhibition reads like this: (stronger effect = higher value) -3.23% (inactive); under setting [1], -5.86%.
For `C=CCSc1ccc(S(=O)(=O)N2CCN(C)CC2)cn1`, in that order: -0.58% (inactive) and 5.36%.
Consider `Cc1ccc(C(=O)NN(CCC#N)C2=NS(=O)(=O)c3ccccc32)cc1`, for which the inhibition is, setting by setting: (stronger effect = higher value) -5.01% (inactive); under setting [1], -4.15%.
For `CC(NC(=S)NC1CCCCC1)C(c1ccccc1)N1CCOCC1` (configuration not stated), in that order: -1.18% (inactive) and -9.18%.
As to `COC(=O)N/N=C/c1c[n+]([O-])c2ccccc2[n+]1[O-]`, the inhibition is, setting by setting: (stronger effect = higher value) 99.7% (inactive); under setting [1], 100%.
On the same counts, the results for `Nn1c(SCC(=O)NC2CCCc3ccccc32)nnc1C1CC1` (configuration not stated) are -6.27% (inactive) and -8.89%.
For `Cn1nnnc1-c1cc(Cl)cc(Cl)c1`, in that order: -6.9% (inactive) and -5.1%.
On the same counts, the results for `FC(F)(F)COc1nc(N2CCCCC2)nc(N2CCNCC2)n1` are -3.65% (inactive) and -3.73%.
`Cc1ccc(S(=O)(=O)N(C)c2ccc(OCC(=O)OCc3ccc(C#N)cc3)cc2)cc1`: the inhibition is, setting by setting: (stronger effect = higher value) 94.4% (inactive); under setting [1], 93.2%.
`O=C(c1cc(-c2ccc(Cl)cc2)on1)N1CCN(c2ccccc2)CC1`: the inhibition (stronger effect = higher value) was 4.32% (inactive) and the inhibition under setting [1] came out at 0.26%.
For `Nc1c(N(CCO)C(=O)C2CCCCC2)c(=O)[nH]c(=O)n1Cc1ccccc1`, in that order: 1.76% (inactive) and -2.9%.
On the same counts, the results for `Cc1ccc(N2CC(C(=O)Nc3cc(Cl)ccc3-n3cncn3)CC2=O)cc1` (configuration not stated) are -7.41% (inactive) and 3.62%.
With `COCCNC(=O)C(c1ccc(O)cc1)N(C(=O)CCC(=O)Nc1nccs1)c1ccc(C)cc1` (configuration not stated), the inhibition was -3.29% (inactive) (stronger effect = higher value) and -1.6% under setting [1].
On the same counts, the results for `O=C(Cn1cnc2c(cnn2-c2ccc(F)cc2)c1=O)NCCc1ccccc1` are 8.42% (inactive) and 5.1%.
In the case of `CCOC(=O)C1CCN(C(=O)Cc2c(C(=O)O)[nH]c3ccccc23)CC1`, the inhibition is 11.4% (inactive) (stronger effect = higher value) and 8.1% under setting [1].
On the same counts, the results for `COCc1cc(C)nc2sc3c(=O)n(-c4cccc5ccccc45)nnc3c12` are 41.4% (inactive) and -9.11%.
For `CN(c1ccccc1)S(=O)(=O)c1cccc(C(=O)NNC(=O)c2ccncc2)c1`, in that order: -14.5% (inactive) and 10.4%.
Turning to `COc1ccccc1C(=O)N/C(=C/c1ccco1)C(=O)Nc1ccc(C(=O)O)cc1`, the inhibition is, setting by setting: (stronger effect = higher value) 5.03% (inactive); under setting [1], 3.35%.
As for `CCOC(=O)C(=O)C1C(=O)Nc2ccccc21` (configuration not stated), the inhibition by setting is: (stronger effect = higher value) 5.13% (inactive); under setting [1], 3%.
For `COc1cc(NS(=O)(=O)c2ccc(NC(=O)c3ccc(S(=O)(=O)N4CCCCC4)cc3)cc2)ncn1`, in that order: -5.84% (inactive) and -4.25%.
Regarding `Cc1ccc(C(=O)N2CCC(n3nccc3NC(=O)Nc3cccc(F)c3)CC2)cn1`, the inhibition was -9.41% (inactive) (stronger effect = higher value) and -4.97% under setting [1].
On the same counts, the results for `COc1ccccc1N(C(=O)Cn1nnc2ccccc21)C(C(=O)NCc1ccco1)c1ccc(C)o1` (configuration not stated) are -4.29% (inactive) and -5.41%.
For `CCN(Cc1nc2ccccc2c(=O)[nH]1)Cc1cc(=O)oc2cc(C)c(C)cc12`, in that order: 1.77% (inactive) and -4.21%.
As to `COc1cccc(N2CC(NC(=O)c3ccc4ccccc4c3)CC2=O)c1` (configuration not stated), the inhibition was -3.62% (inactive) (stronger effect = higher value) and 10.2% under setting [1].
On the same counts, the results for `O=C(CC1OC(=O)c2ccccc21)NC1CCCCC1` (configuration not stated) are 2.15% (inactive) and 2.66%.
On the same counts, the results for `COc1ccccc1CCCNC(=O)C1CCC(=O)N(CCN2CCOCC2)C1` (configuration not stated) are 1.01% (inactive) and -9.27%.
`Cc1cc(C)c2nc3nc(C)cc(C)c3c(N)c2c1`: the inhibition is 6.08% (inactive) (stronger effect = higher value) and 4.53% under setting [1].
For `CCC(C)N(C(=O)COC(=O)c1nc(Cl)ccc1Cl)C1CCS(=O)(=O)C1` (configuration not stated), in that order: -10.3% (inactive) and -10.3%.
Consider `CCn1c(CNC(=O)c2ccco2)nnc1SCC(=O)Nc1cccc(F)c1`, for which the inhibition is -8.4% (inactive) (stronger effect = higher value) and -1.57% under setting [1].
Regarding `O=c1cc(CN2CCN(c3cccc(Cl)c3)CC2)c2cc3c(cc2o1)CCCC3`, the inhibition reads like this: (stronger effect = higher value) -11.5% (inactive); under setting [1], 1.9%.
For `COc1ccc(-c2ccc(OC(=O)NC3CCS(=O)(=O)C3)cc2)cc1` (configuration not stated), in that order: 87.1% (inactive) and 66.5%.
On the same counts, the results for `COCCOC(=O)C1=C(C)NC(=O)NC1c1cc2c(cc1Br)OCO2` (configuration not stated) are -3.19% (inactive) and 0.53%.
On the same counts, the results for `Cc1ccc(C(=O)N2CCN(S(=O)(=O)N3CCOCC3)CC2)cc1` are -7.62% (inactive) and -3.45%.
For `CC(C)Cc1ccc(S(=O)(=O)N2CCN(C(=O)c3ccco3)CC2)cc1`, the inhibition (stronger effect = higher value) is 1.6% (inactive) and the inhibition under setting [1] is -4.13%.
For `C/C(=N/O)c1ccc(N2C(=O)C3C4C=CC(C3C2=O)C2C3C(=O)N(c5ccc(/C(C)=N/O)cc5)C(=O)C3C42)cc1` (configuration not stated), the inhibition was -4.77% (inactive) (stronger effect = higher value) and -7.58% under setting [1].
On the same counts, the results for `Cc1ccc(S(=O)(=O)N(CC(O)CN2C(=O)NC(C)(C)C2=O)c2cccc([N+](=O)[O-])c2)cc1` (configuration not stated) are 16.4% (inactive) and 4.68%.
On the same counts, the results for `CC/S(CC1CC1(Cl)Cl)=N\S(=O)(=O)c1ccc(C)cc1` (configuration not stated) are -10.6% (inactive) and -11.9%.
On the same counts, the results for `CCOc1cc(NC(=O)CCl)c(OCC)cc1NC(C)=O` are 90.5% (inactive) and 98.2%.
Consider `CC(C)CCOc1ccc(C(=O)C[N+]2(C)CCOCC2)cc1`, for which the inhibition reads like this: (stronger effect = higher value) -6.59% (inactive); under setting [1], 4.15%.
Turning to `COC(=O)C(C)N=Cc1ccccc1` (configuration not stated), the inhibition reads like this: (stronger effect = higher value) -4.31% (inactive); under setting [1], 0.46%.
On the same counts, the results for `O=C(C1CC(=O)N(C2CCCCC2)C1)N1CCN(c2ccccc2)CC1` (configuration not stated) are 0.44% (inactive) and 1.29%.
For `O=[N+]([O-])c1c(NCCO)cc(Sc2nc3ccccc3s2)c2nonc12`, in that order: 95.6% (inactive) and 96%.
On the same counts, the results for `O=C(NCc1ccc2c(c1)OCO2)c1cc([N+](=O)[O-])ccc1N1CCOCC1` are -1.78% (inactive) and -2.18%.
For `COc1ccc(NC(=O)COc2ccc(C(=O)c3ccc(F)cc3)cc2)cc1S(N)(=O)=O`, the inhibition reads like this: (stronger effect = higher value) 7.84% (inactive); under setting [1], 10.7%.
On the same counts, the results for `N#Cc1ccc(COC(=O)Cn2nnc(-c3ccccc3)n2)cc1` are 2.69% (inactive) and 0.73%.
On the same counts, the results for `O=C(COC(=O)Cc1ccccc1F)NNC(=O)c1ccc(Cl)cc1` are -6.06% (inactive) and 20.8%.
Regarding `CC(=O)Nc1ccc(NC(=O)CSc2nnnn2-c2ccccc2F)cc1`, the inhibition by setting is: (stronger effect = higher value) -2.11% (inactive); under setting [1], -2.67%.
For `CC(C)c1nc(CNC(=O)CC2C(=O)NCCN2Cc2ccoc2)cs1` (configuration not stated), in that order: -7.57% (inactive) and -8.36%.
For `O=C(CC1SC(=Nc2ccccc2F)N(CCN2CCOCC2)C1=O)Nc1ccc(F)cc1F` (configuration not stated), in that order: 3.51% (inactive) and 2.75%.
On the same counts, the results for `CCc1ccc(-c2cc3c(=O)n(CC(=O)NCCCN4CCN(Cc5ccccc5)CC4)nc(C)n3n2)cc1` are 99.7% (inactive) and 99.5%.
Take `CO/N=C(/CS(=O)(=O)c1ccc(Br)cc1)c1ccc(OC)cc1`: the inhibition by setting is: (stronger effect = higher value) -4.01% (inactive); under setting [1], -5.94%.
